# According to ChEMBL document CHEMBL1961873, “Compounds: GSK PKIS; Assays: Nanosyn kinase panel” (2012):
# Tests used:
# [1] = molecular target: Tyrosine-protein kinase receptor UFO (Homo sapiens) (UniProt P30530); conditions: at 1 µM
# [2] = molecular target: Tyrosine-protein kinase Blk (Homo sapiens) (UniProt P51451); conditions: at 0.1 µM
# [3] = molecular target: Tyrosine-protein kinase Blk (Homo sapiens) (UniProt P51451); conditions: at 1 µM
# [4] = molecular target: T1, Cytoplasmic tyrosine-protein kinase BMX (Homo sapiens) (UniProt P51813); conditions: at 0.1 µM
# T1 sequence (whole entry): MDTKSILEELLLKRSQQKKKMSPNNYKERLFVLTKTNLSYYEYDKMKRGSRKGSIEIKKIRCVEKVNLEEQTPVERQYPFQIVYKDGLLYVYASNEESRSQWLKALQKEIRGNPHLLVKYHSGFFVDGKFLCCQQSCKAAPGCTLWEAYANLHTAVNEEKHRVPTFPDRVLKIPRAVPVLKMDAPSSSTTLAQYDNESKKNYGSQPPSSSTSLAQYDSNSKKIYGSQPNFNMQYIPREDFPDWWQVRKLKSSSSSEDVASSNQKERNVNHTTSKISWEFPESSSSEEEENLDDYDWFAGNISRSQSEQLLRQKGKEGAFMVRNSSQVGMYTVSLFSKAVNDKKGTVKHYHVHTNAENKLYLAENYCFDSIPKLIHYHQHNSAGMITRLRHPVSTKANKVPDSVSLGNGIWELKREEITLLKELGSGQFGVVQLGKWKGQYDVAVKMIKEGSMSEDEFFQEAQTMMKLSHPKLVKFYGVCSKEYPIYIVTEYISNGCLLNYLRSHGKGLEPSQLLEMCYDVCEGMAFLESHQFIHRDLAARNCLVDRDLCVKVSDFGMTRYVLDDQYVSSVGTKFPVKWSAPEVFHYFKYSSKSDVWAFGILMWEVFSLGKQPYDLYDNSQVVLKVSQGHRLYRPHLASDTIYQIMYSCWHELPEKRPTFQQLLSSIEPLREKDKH
# [5] = molecular target: T1, Cytoplasmic tyrosine-protein kinase BMX (Homo sapiens); conditions: at 1 µM
# [6] = molecular target: Protein-tyrosine kinase 6 (Homo sapiens) (UniProt Q13882); conditions: at 0.1 µM
# [7] = molecular target: Protein-tyrosine kinase 6 (Homo sapiens) (UniProt Q13882); conditions: at 1 µM
# [8] = molecular target: Tyrosine-protein kinase BTK (Homo sapiens) (UniProt Q06187); conditions: at 0.1 µM
# [9] = molecular target: Tyrosine-protein kinase BTK (Homo sapiens) (UniProt Q06187); conditions: at 1 µM
# [10] = molecular target: Tyrosine-protein kinase CSK (Homo sapiens) (UniProt P41240); conditions: at 0.1 µM
# [11] = molecular target: Tyrosine-protein kinase CSK (Homo sapiens) (UniProt P41240); conditions: at 1 µM
# [12] = molecular target: T2, Discoidin domain-containing receptor 2 (Homo sapiens) (UniProt Q16832); conditions: at 0.1 µM
# T2 sequence (whole entry): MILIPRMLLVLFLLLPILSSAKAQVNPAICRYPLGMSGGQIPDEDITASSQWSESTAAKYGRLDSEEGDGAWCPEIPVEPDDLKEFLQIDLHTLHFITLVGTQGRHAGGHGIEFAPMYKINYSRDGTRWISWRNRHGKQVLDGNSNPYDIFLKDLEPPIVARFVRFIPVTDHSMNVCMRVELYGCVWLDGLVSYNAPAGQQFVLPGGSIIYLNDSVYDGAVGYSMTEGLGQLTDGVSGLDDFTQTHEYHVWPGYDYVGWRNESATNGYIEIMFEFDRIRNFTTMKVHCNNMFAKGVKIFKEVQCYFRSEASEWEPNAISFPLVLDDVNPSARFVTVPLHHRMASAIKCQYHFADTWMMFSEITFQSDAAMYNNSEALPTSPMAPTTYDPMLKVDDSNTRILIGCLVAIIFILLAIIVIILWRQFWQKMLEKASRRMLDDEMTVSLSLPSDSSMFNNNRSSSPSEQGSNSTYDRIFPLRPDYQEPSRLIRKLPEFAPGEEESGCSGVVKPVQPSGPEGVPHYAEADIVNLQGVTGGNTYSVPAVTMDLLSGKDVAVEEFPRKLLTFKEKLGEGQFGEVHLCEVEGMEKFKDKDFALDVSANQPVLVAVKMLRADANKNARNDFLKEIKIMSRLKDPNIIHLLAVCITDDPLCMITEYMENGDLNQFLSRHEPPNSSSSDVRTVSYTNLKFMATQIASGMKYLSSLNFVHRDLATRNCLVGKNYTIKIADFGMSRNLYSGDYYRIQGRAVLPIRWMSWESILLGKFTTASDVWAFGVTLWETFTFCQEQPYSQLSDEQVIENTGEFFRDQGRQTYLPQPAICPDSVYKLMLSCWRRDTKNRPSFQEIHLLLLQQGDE
# [13] = molecular target: T2, Discoidin domain-containing receptor 2 (Homo sapiens); conditions: at 1 µM
# [14] = molecular target: Epidermal growth factor receptor (Homo sapiens) (UniProt P00533); conditions: at 0.1 µM
# [15] = molecular target: Epidermal growth factor receptor (Homo sapiens) (UniProt P00533); conditions: at 1 µM
# [16] = test system: Epidermal growth factor receptor (Homo sapiens), P00533 [L858R]; conditions: at 0.1 µM
# [17] = test system: Epidermal growth factor receptor (Homo sapiens), P00533 [L858R]; conditions: at 1 µM
# [18] = test system: Epidermal growth factor receptor (Homo sapiens), P00533 [L861Q]; conditions: at 0.1 µM
# [19] = test system: Epidermal growth factor receptor (Homo sapiens), P00533 [L861Q]; conditions: at 1 µM
# [20] = test system: Epidermal growth factor receptor (Homo sapiens), P00533 [T790M]; conditions: at 0.1 µM
# Chain of Epidermal growth factor receptor (Homo sapiens), P00533 [T790M] (P00533 whole entry T790M): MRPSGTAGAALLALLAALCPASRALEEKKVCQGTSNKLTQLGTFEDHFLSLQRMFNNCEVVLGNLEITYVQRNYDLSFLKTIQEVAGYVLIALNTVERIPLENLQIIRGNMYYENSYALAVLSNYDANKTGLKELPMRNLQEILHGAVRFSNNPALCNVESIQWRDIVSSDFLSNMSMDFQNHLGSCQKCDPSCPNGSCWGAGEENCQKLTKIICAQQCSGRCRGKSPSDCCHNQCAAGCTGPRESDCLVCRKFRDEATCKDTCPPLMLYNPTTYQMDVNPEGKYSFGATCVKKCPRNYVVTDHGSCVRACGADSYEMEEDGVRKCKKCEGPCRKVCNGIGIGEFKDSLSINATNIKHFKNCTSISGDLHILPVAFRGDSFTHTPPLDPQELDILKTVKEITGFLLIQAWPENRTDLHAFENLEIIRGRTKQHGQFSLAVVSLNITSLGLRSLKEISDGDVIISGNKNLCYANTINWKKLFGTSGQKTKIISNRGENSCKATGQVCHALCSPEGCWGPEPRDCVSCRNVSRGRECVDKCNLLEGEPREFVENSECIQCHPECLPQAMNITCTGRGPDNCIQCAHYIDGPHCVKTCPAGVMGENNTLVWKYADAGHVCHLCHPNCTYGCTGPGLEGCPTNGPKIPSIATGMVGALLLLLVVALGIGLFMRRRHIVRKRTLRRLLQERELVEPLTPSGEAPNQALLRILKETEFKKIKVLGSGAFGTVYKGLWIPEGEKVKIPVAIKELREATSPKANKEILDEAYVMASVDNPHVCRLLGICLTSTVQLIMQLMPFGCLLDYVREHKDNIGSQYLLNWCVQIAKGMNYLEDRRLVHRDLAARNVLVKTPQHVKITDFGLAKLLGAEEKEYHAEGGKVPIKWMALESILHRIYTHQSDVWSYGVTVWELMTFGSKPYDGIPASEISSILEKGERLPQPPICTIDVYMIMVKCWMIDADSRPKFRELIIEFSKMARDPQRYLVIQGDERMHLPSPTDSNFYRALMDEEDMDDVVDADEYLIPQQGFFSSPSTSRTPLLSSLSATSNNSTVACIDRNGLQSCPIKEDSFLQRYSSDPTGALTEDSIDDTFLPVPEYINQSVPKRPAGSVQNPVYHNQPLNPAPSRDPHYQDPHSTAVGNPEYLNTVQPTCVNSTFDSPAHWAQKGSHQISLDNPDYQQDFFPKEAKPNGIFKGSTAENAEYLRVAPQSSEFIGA
# Chain of Tyrosine-protein kinase BTK (Homo sapiens) (Q06187 whole entry): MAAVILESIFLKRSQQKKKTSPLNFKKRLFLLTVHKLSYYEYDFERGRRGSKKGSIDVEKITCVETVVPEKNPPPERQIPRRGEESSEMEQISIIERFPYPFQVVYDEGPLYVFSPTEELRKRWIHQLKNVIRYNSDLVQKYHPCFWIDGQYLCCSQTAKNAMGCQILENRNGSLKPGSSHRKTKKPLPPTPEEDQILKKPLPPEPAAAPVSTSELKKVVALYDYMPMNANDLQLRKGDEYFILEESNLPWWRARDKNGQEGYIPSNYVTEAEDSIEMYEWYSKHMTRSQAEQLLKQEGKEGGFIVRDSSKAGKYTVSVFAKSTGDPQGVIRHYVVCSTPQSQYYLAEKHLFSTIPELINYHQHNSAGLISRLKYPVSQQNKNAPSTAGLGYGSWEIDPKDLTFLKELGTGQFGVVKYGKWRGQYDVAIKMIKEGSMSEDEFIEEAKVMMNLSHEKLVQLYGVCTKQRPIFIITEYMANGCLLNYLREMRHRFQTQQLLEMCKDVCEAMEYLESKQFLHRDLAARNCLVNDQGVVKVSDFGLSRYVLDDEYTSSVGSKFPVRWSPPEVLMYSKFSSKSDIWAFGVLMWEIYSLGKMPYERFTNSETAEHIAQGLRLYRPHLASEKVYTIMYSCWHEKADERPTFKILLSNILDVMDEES
# Chain of Tyrosine-protein kinase receptor UFO (Homo sapiens) (P30530 whole entry): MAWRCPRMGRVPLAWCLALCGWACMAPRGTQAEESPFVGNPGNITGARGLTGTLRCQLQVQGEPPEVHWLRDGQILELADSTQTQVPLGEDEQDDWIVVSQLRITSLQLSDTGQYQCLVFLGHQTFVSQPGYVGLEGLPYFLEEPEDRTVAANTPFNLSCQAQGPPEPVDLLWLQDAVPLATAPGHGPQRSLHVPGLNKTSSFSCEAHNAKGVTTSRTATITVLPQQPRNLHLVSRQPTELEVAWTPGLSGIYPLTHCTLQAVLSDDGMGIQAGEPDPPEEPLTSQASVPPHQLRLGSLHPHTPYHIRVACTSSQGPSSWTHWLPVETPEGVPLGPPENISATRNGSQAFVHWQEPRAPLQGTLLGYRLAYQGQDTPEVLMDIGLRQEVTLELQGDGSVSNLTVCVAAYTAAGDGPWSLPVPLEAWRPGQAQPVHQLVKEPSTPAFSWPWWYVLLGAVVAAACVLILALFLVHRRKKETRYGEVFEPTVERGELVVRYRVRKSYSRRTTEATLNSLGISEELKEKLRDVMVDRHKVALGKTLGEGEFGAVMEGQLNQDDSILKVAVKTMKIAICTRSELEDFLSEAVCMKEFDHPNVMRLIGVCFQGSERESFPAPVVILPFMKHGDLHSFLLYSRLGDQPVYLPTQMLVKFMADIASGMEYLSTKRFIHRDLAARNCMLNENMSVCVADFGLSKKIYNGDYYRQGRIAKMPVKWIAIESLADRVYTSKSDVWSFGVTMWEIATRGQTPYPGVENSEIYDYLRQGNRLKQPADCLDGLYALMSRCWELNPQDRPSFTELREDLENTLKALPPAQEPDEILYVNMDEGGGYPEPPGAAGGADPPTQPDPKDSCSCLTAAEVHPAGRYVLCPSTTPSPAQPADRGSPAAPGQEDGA
# Chain of Epidermal growth factor receptor (Homo sapiens) (P00533 whole entry): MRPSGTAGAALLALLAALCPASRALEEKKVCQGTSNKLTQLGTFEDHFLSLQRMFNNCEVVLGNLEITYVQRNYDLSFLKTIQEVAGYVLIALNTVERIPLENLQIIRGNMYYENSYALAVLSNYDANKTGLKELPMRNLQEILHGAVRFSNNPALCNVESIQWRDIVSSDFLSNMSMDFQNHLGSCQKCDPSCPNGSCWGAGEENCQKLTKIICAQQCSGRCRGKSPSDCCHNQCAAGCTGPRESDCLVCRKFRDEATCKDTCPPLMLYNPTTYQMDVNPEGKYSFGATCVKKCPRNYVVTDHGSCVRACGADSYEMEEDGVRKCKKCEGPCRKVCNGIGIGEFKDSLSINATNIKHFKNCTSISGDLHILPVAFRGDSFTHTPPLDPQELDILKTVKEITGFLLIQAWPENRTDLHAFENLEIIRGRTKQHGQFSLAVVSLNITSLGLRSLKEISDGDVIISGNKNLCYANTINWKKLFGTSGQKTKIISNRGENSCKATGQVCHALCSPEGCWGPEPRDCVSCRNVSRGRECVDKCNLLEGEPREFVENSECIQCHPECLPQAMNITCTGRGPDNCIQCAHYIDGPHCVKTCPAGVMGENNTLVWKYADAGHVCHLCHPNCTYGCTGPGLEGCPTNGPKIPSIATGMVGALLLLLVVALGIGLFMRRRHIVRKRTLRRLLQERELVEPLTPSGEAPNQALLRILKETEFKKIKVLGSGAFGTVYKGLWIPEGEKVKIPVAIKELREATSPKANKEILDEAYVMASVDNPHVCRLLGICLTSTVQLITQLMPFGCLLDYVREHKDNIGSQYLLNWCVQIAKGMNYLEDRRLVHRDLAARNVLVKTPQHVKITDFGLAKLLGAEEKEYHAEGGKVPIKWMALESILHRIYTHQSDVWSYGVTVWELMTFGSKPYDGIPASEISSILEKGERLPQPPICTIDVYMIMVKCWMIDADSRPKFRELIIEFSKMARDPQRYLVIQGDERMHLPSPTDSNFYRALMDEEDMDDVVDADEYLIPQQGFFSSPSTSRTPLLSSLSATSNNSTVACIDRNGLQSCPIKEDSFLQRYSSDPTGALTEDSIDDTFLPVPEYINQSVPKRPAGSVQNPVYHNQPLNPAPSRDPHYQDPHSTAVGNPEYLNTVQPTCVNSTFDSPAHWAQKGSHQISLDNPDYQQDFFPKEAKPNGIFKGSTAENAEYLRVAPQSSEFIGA
# Chain of Protein-tyrosine kinase 6 (Homo sapiens) (Q13882 whole entry, looked up): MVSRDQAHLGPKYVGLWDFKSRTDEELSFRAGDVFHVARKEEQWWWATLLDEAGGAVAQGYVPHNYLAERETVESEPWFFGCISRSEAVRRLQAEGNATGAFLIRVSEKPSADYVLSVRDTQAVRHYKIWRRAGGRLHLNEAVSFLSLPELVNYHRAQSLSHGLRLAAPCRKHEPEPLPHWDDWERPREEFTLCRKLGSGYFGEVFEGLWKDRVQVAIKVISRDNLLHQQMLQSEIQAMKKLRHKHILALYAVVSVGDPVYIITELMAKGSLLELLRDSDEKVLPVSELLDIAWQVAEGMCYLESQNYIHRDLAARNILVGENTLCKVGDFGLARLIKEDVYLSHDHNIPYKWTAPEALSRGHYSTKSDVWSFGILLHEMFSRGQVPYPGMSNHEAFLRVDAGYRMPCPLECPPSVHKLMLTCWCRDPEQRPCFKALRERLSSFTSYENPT
# Chain of Tyrosine-protein kinase Blk (Homo sapiens) (P51451 2-505 limits assumed): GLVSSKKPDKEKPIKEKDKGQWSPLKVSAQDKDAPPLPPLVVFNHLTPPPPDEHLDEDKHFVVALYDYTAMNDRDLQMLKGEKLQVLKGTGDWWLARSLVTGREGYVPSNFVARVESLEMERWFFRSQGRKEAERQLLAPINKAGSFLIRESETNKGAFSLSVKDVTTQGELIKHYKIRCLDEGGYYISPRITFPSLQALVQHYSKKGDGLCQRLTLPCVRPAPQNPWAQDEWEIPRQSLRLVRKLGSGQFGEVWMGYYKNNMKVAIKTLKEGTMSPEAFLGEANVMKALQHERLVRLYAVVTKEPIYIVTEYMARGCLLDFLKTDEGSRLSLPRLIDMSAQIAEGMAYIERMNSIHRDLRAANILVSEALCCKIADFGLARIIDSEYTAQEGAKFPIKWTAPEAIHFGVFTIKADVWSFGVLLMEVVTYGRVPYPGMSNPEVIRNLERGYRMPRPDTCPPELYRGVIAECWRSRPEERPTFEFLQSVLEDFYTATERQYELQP
Compound,inhibition [1],inhibition [2],inhibition [3],inhibition [4],inhibition [5],inhibition [6],inhibition [7],inhibition [8],inhibition [9],inhibition [10],inhibition [11],inhibition [12],inhibition [13],inhibition [14],inhibition [15],inhibition [16],inhibition [17],inhibition [18],inhibition [19],inhibition [20]
COC(=O)c1ccc2c(c1)C(=Cc1cc(Br)c(O)c(Br)c1)C(=O)N2,-4.28%,3.19%,11.6%,3.04%,7.64%,2.4%,6.95%,-1.29%,0.81%,-0.27%,5.89%,2.18%,7.08%,3.97%,2.76%,-1.26%,11.3%,0.68%,4.11%,0.31%
NC(=O)c1cccc(Nc2nccc(Nc3cccc(F)c3)n2)c1,-2.93%,0.38%,13.8%,4.88%,37.9%,4.3%,36.2%,0.63%,7.3%,0.49%,9.32%,-1.54%,6.93%,1.6%,10.6%,0.01%,31.4%,0.09%,10.1%,-0.56%
COc1cccc(-n2ncc3c(N/N=C/c4ccc(C)cc4)ncnc32)c1,-6.6%,3.17%,7.15%,5.21%,10.6%,3.4%,5.43%,-0.28%,0.44%,2.91%,8.35%,0.39%,2.37%,3.01%,4.71%,2.45%,11.7%,1.42%,6.09%,0.91%
COc1cc(Nc2nccc(-c3cnn4ncccc34)n2)cc(OC)c1,20.7%,2%,24.8%,7.04%,31.3%,0.23%,17.6%,1.94%,11.3%,2.91%,12.1%,1.4%,8.7%,1.68%,5.94%,2.1%,16.7%,0.35%,3.09%,0.47%
CCS(=O)(=O)c1ccc(OC)c(Nc2ncc(-c3cccc(OC)c3)o2)c1,-1.98%,10.4%,64.3%,-2.1%,25.9%,6.68%,40.7%,3.67%,21.6%,-0.51%,10.6%,3.76%,20%,1.96%,8.46%,6.95%,27.6%,4.06%,6.2%,1.83%
CN(C)C(=O)O[C@H]1CN[C@H](C#Cc2cc3ncnc(Nc4ccc(OCc5cccc(F)c5)c(Cl)c4)c3s2)C1,-1.68%,2.47%,4.23%,-3.39%,3.3%,5.52%,4.14%,-1.08%,0.74%,0.6%,2.76%,1.62%,1.98%,–,–,–,–,–,–,–
N#Cc1cccc(Nc2nccc(-c3cnn4ncccc34)n2)c1,33.8%,5.38%,26.5%,4.87%,39.7%,5.32%,23.5%,2.23%,5.13%,5.02%,13.4%,2.63%,7.43%,1.1%,6.11%,4.18%,18.2%,4.53%,7.78%,2.36%
NC(=O)c1sc(-n2cnc3ccccc32)cc1OCc1ccccc1Br,-4.14%,2.16%,3.7%,3.03%,4.96%,1.74%,7.25%,-0.65%,-0.19%,1.13%,2.18%,1.76%,1.6%,1.88%,0.93%,-0.06%,5%,1.71%,2.89%,1.26%
Cc1ccc2c(c1)/C(=N/Nc1ccc(S(N)(=O)=O)cc1)C(=O)N2,2.86%,0.29%,11.2%,1.94%,-0.8%,-3.49%,-3.16%,0.42%,3.78%,-2.97%,-6.97%,-0.42%,-0.71%,-0.37%,0.75%,-1.56%,-1.97%,-0.23%,-4.18%,-0.84%
OCc1ccc(-c2nc(-c3ccccn3)c(-c3ccc4c(c3)OCO4)[nH]2)cc1,-3.37%,3.13%,5.92%,-2.19%,4.67%,4.49%,5.07%,3.02%,3.51%,3.92%,3.94%,2.68%,4.73%,3.69%,6.33%,3.45%,1.89%,3.49%,-0.4%,2.68%
CCn1c(-c2nonc2N)nc2c(C#CC(C)(C)O)nc(OCCNC)cc21,-6.1%,1.45%,3.35%,3.16%,6.56%,5.42%,3.09%,-1.33%,-0.61%,1.36%,5.91%,1.73%,2.04%,0.82%,0.07%,1.22%,3.32%,1.91%,2.32%,1.88%
NS(=O)(=O)c1ccc(NC=C2C(=O)Nc3ccc4ncsc4c32)cc1,42.4%,8.34%,58.3%,6.93%,13.8%,3.25%,8.92%,0.4%,3.74%,2.77%,3.77%,1.65%,6.94%,0.01%,0.9%,3.08%,5.45%,2.21%,0.54%,2.24%
O=C(Nc1ccc(Oc2ccc3[nH]c(NC(=O)c4ccco4)nc3c2)cc1)Nc1cc(C(F)(F)F)ccc1F,60.5%,-3.12%,1.7%,-2.09%,1.74%,1.76%,3.78%,-3.7%,-3.03%,2.94%,35.3%,60.3%,80.2%,-1.7%,-1.45%,0.69%,0.69%,0.16%,-2.44%,0.07%
C[C@@H](Oc1cc(-n2cnc3ccc(OCC4CCN(C)CC4)cc32)sc1C(N)=O)c1ccccc1C(F)(F)F,12.8%,1.16%,14.4%,-1.33%,-2.09%,-0.71%,-4.24%,0.52%,-1.06%,-4.98%,-1.36%,-1.18%,-4.23%,2.6%,9.98%,8.84%,42.5%,-0.46%,8.68%,-1.87%
